Measured values taken from PubChem BioAssay AID1159580 (chemical genetic matrix, 2015).
Screen size: about 5,500 compounds; about 2,000 (36%) were called active. Roughly 18% stayed inconclusive and do not appear here. Rule as the data show it: active = normalized growth mostly below about 0.91 (no sharp cut-off); inconclusive = no clear call, values can overlap the other calls; inactive = mostly above about 0.92. This is one part of the list.

Test: chemical genetic growth profiling, strain panel (AID 1159580);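 also: tested at 20 µM; growth read once vehicle control cultures reached saturation at 30 °C; 1 = growth at the plate median or of vehicle wells; lower values mean less growth of the strain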
Conditions: growth OD
[1] = S. cerevisiae deletion strains, locus YDL101C, strain DUN1, stronger effect = lower value
[2] = S. cerevisiae deletion strains, locus YHR030C, strain SLT2, stronger effect = lower value
[3] = S. cerevisiae deletion strains, locus YJL095W, strain BCK1, stronger effect = lower value
[4] = S. cerevisiae deletion strains, locus YOR061W, strain CKA2, stronger effect = lower value

Measured: normalized growth

Oc1c(Br)cc(Br)cc1C=Nc1ccc(Sc2ccccc2)nc1Sc1ccccc1
inactive: S. cerevisiae deletion strains, locus YAR019C, strain CDC15, stronger effect = lower value 0.92 | S. cerevisiae deletion strains, locus YBL105C, strain PKC1, stronger effect = lower value 0.945 | S. cerevisiae deletion strains, locus YBR135W, strain CKS1, stronger effect = lower value 0.926 | S. cerevisiae deletion strains, locus YBR136W, strain MEC1, stronger effect = lower value 0.945 | S. cerevisiae deletion strains, locus YBR160W, strain CDC28, stronger effect = lower value 0.936 | S. cerevisiae deletion strains, locus YDL017W, strain CDC7, stronger effect = lower value 0.948 | S. cerevisiae deletion strains, locus YDL028C, strain MPS1, stronger effect = lower value 0.917 | [1] 0.969 | S. cerevisiae deletion strains, locus YDL108W, strain KIN28, stronger effect = lower value 0.926 | S. cerevisiae deletion strains, locus YDL132W, strain cdc53, stronger effect = lower value 0.931 | S. cerevisiae deletion strains, locus YDR052C, strain DBF4, stronger effect = lower value 0.955 | S. cerevisiae deletion strains, locus YDR054C, strain cdc34, stronger effect = lower value 0.927 | S. cerevisiae deletion strains, locus YDR226W, strain ADK1, stronger effect = lower value 0.932 | S. cerevisiae deletion strains, locus YFL009W, strain cdc4, stronger effect = lower value 0.927 | S. cerevisiae deletion strains, locus YFL029C, strain CAK1, stronger effect = lower value 0.937 | S. cerevisiae deletion strains, locus YFR003C, strain YPI1, stronger effect = lower value 0.94 | S. cerevisiae deletion strains, locus YFR028C, strain CDC14, stronger effect = lower value 0.924 | S. cerevisiae deletion strains, locus YIL147C, strain SLN1, stronger effect = lower value 0.931 | S. cerevisiae deletion strains, locus YJL128C, strain PBS2, stronger effect = lower value 0.904 | S. cerevisiae deletion strains, locus YJR016C, strain ILV3, stronger effect = lower value 0.953 | S. cerevisiae deletion strains, locus YKL193C, strain SDS22, stronger effect = lower value 0.93 | S. cerevisiae deletion strains, locus YMR001C, strain CDC5, stronger effect = lower value 0.922 | S. cerevisiae deletion strains, locus YMR277W, strain FCP1, stronger effect = lower value 0.904 | S. cerevisiae deletion strains, locus YNL006W, strain LST8, stronger effect = lower value 0.941 | S. cerevisiae deletion strains, locus YNL161W, strain CBK1, stronger effect = lower value 0.945 | S. cerevisiae deletion strains, locus YNL207W, strain RIO2, stronger effect = lower value 0.953 | S. cerevisiae deletion strains, locus YNL222W, strain SSU72, stronger effect = lower value 0.915 | S. cerevisiae deletion strains, locus YOL078W, strain AVO1, stronger effect = lower value 0.928 | S. cerevisiae deletion strains, locus YOR329C, strain SCD5, stronger effect = lower value 0.951 | S. cerevisiae deletion strains, locus YPL209C, strain IPL1, stronger effect = lower value 0.949 | S. cerevisiae deletion strains, locus YPR025C, strain CCL1, stronger effect = lower value 0.935 | S. cerevisiae deletion strains, locus YPR106W, strain ISR1, stronger effect = lower value 0.945 | S. cerevisiae deletion strains, locus YPR111W, strain DBF20, stronger effect = lower value 0.915 | S. cerevisiae deletion strains, strain NNK1, stronger effect = lower value 0.945 | S. cerevisiae deletion strains, strain TSCII, stronger effect = lower value 0.928
active: S. cerevisiae deletion strains, locus YDL214C, strain PRR2, stronger effect = lower value 0.331 | S. cerevisiae deletion strains, locus YDR477W, strain SNF1, stronger effect = lower value 0.311 | S. cerevisiae deletion strains, locus YER123W, strain YCK3, stronger effect = lower value 0.364 | S. cerevisiae deletion strains, locus YER133W, strain GLC7, stronger effect = lower value 0.285 | S. cerevisiae deletion strains, locus YGR040W, strain KSS1, stronger effect = lower value 0.351 | S. cerevisiae deletion strains, locus YGR052W, strain FMP48, stronger effect = lower value 0.196 | S. cerevisiae deletion strains, locus YGR092W, strain DBF2, stronger effect = lower value 0.155 | [2] 0.103 | S. cerevisiae deletion strains, locus YHR079C, strain IRE1, stronger effect = lower value 0.151 | S. cerevisiae deletion strains, locus YHR082C, strain KSP1, stronger effect = lower value 0.155 | S. cerevisiae deletion strains, locus YHR205W, strain SCH9, stronger effect = lower value 0.0625 | [3] 0.14 | S. cerevisiae deletion strains, locus YJL157C, strain FAR1, stronger effect = lower value 0.208 | S. cerevisiae deletion strains, locus YJR066W, strain TOR1 (second series), stronger effect = lower value 0.591 | S. cerevisiae deletion strains, locus YJR066W, strain TOR1, stronger effect = lower value 0.162 | S. cerevisiae deletion strains, locus YKL048C, strain ELM1, stronger effect = lower value 0.483 | S. cerevisiae deletion strains, locus YKL067W, strain YNK1, stronger effect = lower value 0.24 | S. cerevisiae deletion strains, locus YKL101W, strain HSL1, stronger effect = lower value 0.353 | S. cerevisiae deletion strains, locus YKL203C, strain TOR2, stronger effect = lower value 0.388 | S. cerevisiae deletion strains, locus YLR113W, strain HOG1, stronger effect = lower value 0.383 | S. cerevisiae deletion strains, locus YLR133W, strain CKI1, stronger effect = lower value 0.226 | S. cerevisiae deletion strains, locus YLR403W, strain SFP1, stronger effect = lower value 0.134 | S. cerevisiae deletion strains, locus YML070W, strain DAK1, stronger effect = lower value 0.406 | S. cerevisiae deletion strains, locus YMR205C, strain PFK2 (second series), stronger effect = lower value 0.248 | S. cerevisiae deletion strains, locus YNL020C, strain ARK1, stronger effect = lower value 0.174 | S. cerevisiae deletion strains, locus YNL183C, strain NPR1, stronger effect = lower value 0.236 | S. cerevisiae deletion strains, locus YNL307C, strain MCK1 (second series), stronger effect = lower value 0.222 | S. cerevisiae deletion strains, locus YOL136C, strain PFK27, stronger effect = lower value 0.43 | [4] 0.142 | S. cerevisiae deletion strains, locus YOR119C, strain RIO1, stronger effect = lower value 0.313 | S. cerevisiae deletion strains, locus YOR231W, strain MKK1, stronger effect = lower value 0.196 | S. cerevisiae deletion strains, locus YPL031C, strain PHO85, stronger effect = lower value 0.29 | S. cerevisiae deletion strains, locus YPL153C, strain RAD53, stronger effect = lower value 0.249 | S. cerevisiae deletion strains, locus YPL204W, strain HRR25, stronger effect = lower value 0.311 | S. cerevisiae deletion strains, locus YPL256C, strain CLN2, stronger effect = lower value 0.314

CCOC(=O)NC1=C(C2CC2)C(=O)C(NC(=O)OCC)=C(C2CC2)C1=O
inactive: S. cerevisiae deletion strains, locus YAL013W, strain DEP1, stronger effect = lower value 0.97 | S. cerevisiae deletion strains, locus YBR021W, strain FUR4, stronger effect = lower value 0.961 | S. cerevisiae deletion strains, locus YBR229C, strain ROT2, stronger effect = lower value 1 | S. cerevisiae deletion strains, locus YCL029C, strain bik1, stronger effect = lower value 0.993 | S. cerevisiae deletion strains, locus YDL035C, strain GPR1, stronger effect = lower value 1 | S. cerevisiae deletion strains, locus YDL074C, strain BRE1, stronger effect = lower value 1.04 | [1] 1 | S. cerevisiae deletion strains, locus YDL134C, strain PPH21, stronger effect = lower value 1 | S. cerevisiae deletion strains, locus YDL185W, strain tfp1, stronger effect = lower value 0.98 | S. cerevisiae deletion strains, locus YDL192W, strain arf1, stronger effect = lower value 0.991 | S. cerevisiae deletion strains, locus YDR101C, strain arx1, stronger effect = lower value 0.993 | S. cerevisiae deletion strains, locus YDR150W, strain NUM1, stronger effect = lower value 0.99 | S. cerevisiae deletion strains, locus YDR162C, strain NBP2, stronger effect = lower value 1.01 | S. cerevisiae deletion strains, locus YDR318W, strain mcm21, stronger effect = lower value 0.99 | S. cerevisiae deletion strains, locus YDR388W, stronger effect = lower value 0.995 | S. cerevisiae deletion strains, locus YDR502C, strain sam2, stronger effect = lower value 0.996 | S. cerevisiae deletion strains, locus YEL061C, strain CIN8, stronger effect = lower value 0.995 | S. cerevisiae deletion strains, locus YER110C, stronger effect = lower value 0.98 | S. cerevisiae deletion strains, locus YER155C, strain BEM2, stronger effect = lower value 0.994 | S. cerevisiae deletion strains, locus YER167W, strain BCK2, stronger effect = lower value 0.98 | S. cerevisiae deletion strains, locus YGL078C, strain dbp3, stronger effect = lower value 0.983 | S. cerevisiae deletion strains, locus YGL086W, strain mad1, stronger effect = lower value 0.982 | S. cerevisiae deletion strains, locus YGL248W, strain PDE1, stronger effect = lower value 1 | S. cerevisiae deletion strains, locus YGR078C, strain PAC10, stronger effect = lower value 1.01 | S. cerevisiae deletion strains, locus YGR135W, strain pre9, stronger effect = lower value 1 | S. cerevisiae deletion strains, locus YGR229C, strain SMI1, stronger effect = lower value 1.04 | S. cerevisiae deletion strains, locus YGR252W, strain gcn5, stronger effect = lower value 1.02 | [2] 0.986 | S. cerevisiae deletion strains, locus YHR079C, strain IRE1 (second series), stronger effect = lower value 0.99 | S. cerevisiae deletion strains, locus YHR094C, strain hxt1, stronger effect = lower value 0.976 | S. cerevisiae deletion strains, locus YHR129C, strain ARP1, stronger effect = lower value 0.999 | S. cerevisiae deletion strains, locus YHR200W, strain rpn10, stronger effect = lower value 0.992 | S. cerevisiae deletion strains, locus YIL066C, strain RNR3, stronger effect = lower value 1 | S. cerevisiae deletion strains, locus YIL073C, strain SPO22, stronger effect = lower value 0.9 | S. cerevisiae deletion strains, locus YIL125W, strain kgd1, stronger effect = lower value 0.988 | S. cerevisiae deletion strains, locus YIR030C, strain dcg1, stronger effect = lower value 0.995 | [3] 1.05 | S. cerevisiae deletion strains, locus YJL134W, strain LCB3, stronger effect = lower value 0.993 | S. cerevisiae deletion strains, locus YJL168C, strain set2, stronger effect = lower value 0.993 | S. cerevisiae deletion strains, locus YJL187C, strain SWE1 (second series), stronger effect = lower value 0.988 | S. cerevisiae deletion strains, locus YJR043C, strain POL32, stronger effect = lower value 0.997 | S. cerevisiae deletion strains, locus YJR075W, strain HOC1, stronger effect = lower value 0.999 | S. cerevisiae deletion strains, locus YKL009W, strain mrt4, stronger effect = lower value 0.973 | S. cerevisiae deletion strains, locus YKL068W, stronger effect = lower value 0.98 | S. cerevisiae deletion strains, locus YKL085W, strain MDH1 (second series), stronger effect = lower value 0.984 | S. cerevisiae deletion strains, locus YKL085W, strain MDH1, stronger effect = lower value 0.984 | S. cerevisiae deletion strains, locus YKL190W, strain CNB1, stronger effect = lower value 0.994 | S. cerevisiae deletion strains, locus YKR001C, strain vps1, stronger effect = lower value 0.989 | S. cerevisiae deletion strains, locus YLR039C, strain RIC1, stronger effect = lower value 0.96 | S. cerevisiae deletion strains, locus YLR058C, strain SHM2, stronger effect = lower value 0.984 | S. cerevisiae deletion strains, locus YLR102C, strain apc9, stronger effect = lower value 0.992 | S. cerevisiae deletion strains, locus YLR262C, strain YPT6, stronger effect = lower value 1.01 | S. cerevisiae deletion strains, locus YLR268W, strain sec22, stronger effect = lower value 1.01 | S. cerevisiae deletion strains, locus YLR330W, strain CHS5, stronger effect = lower value 0.989 | S. cerevisiae deletion strains, locus YLR342W, strain FKS1 (second series), stronger effect = lower value 0.976 | S. cerevisiae deletion strains, locus YLR371W, strain rom2, stronger effect = lower value 0.976 | S. cerevisiae deletion strains, locus YLR418C, strain cdc73, stronger effect = lower value 1.03 | S. cerevisiae deletion strains, locus YML016C, strain PPZ1, stronger effect = lower value 0.99 | S. cerevisiae deletion strains, locus YML032C, strain rad52, stronger effect = lower value 0.985 | S. cerevisiae deletion strains, locus YML124C, strain tub3, stronger effect = lower value 0.988 | S. cerevisiae deletion strains, locus YMR078C, strain ctf18, stronger effect = lower value 0.993 | S. cerevisiae deletion strains, locus YMR223W, strain ubp8, stronger effect = lower value 0.979 | S. cerevisiae deletion strains, locus YMR263W, strain SAP30, stronger effect = lower value 1.01 | S. cerevisiae deletion strains, locus YMR307W, strain GAS1, stronger effect = lower value 0.999 | S. cerevisiae deletion strains, locus YNL067W, strain RPL9B, stronger effect = lower value 1.03 | S. cerevisiae deletion strains, locus YNL128W, strain TEP1, stronger effect = lower value 1.01 | S. cerevisiae deletion strains, locus YNL153C, strain GIM3, stronger effect = lower value 1.01 | S. cerevisiae deletion strains, locus YNL233W, strain BNI4, stronger effect = lower value 1.01 | S. cerevisiae deletion strains, locus YNL250W, strain rad50, stronger effect = lower value 0.981 | S. cerevisiae deletion strains, locus YNL271C, strain bni1, stronger effect = lower value 0.984 | S. cerevisiae deletion strains, locus YNL298W, strain CLA4, stronger effect = lower value 0.985 | S. cerevisiae deletion strains, locus YNL307C, strain MCK1, stronger effect = lower value 0.985 | S. cerevisiae deletion strains, locus YNL322C, strain KRE1, stronger effect = lower value 0.998 | S. cerevisiae deletion strains, locus YNR052C, strain pop2, stronger effect = lower value 0.98 | S. cerevisiae deletion strains, locus YOL006C, strain TOP1, stronger effect = lower value 1.1 | S. cerevisiae deletion strains, locus YOL012C, strain htz1 1.15 | S. cerevisiae deletion strains, locus YOL147C, strain pex11, stronger effect = lower value 0.986 | [4] 1 | S. cerevisiae deletion strains, locus YOR069W, strain VPS5, stronger effect = lower value 0.995 | S. cerevisiae deletion strains, locus YOR136W, strain idh2, stronger effect = lower value 0.983 | S. cerevisiae deletion strains, locus YOR144C, strain elg1, stronger effect = lower value 1 | S. cerevisiae deletion strains, locus YOR184W, strain ser1, stronger effect = lower value 0.974 | S. cerevisiae deletion strains, locus YOR316C, strain cot1, stronger effect = lower value 0.985 | S. cerevisiae deletion strains, locus YPL055C, strain LGE1, stronger effect = lower value 1.04 | S. cerevisiae deletion strains, locus YPL241C, strain CIN2, stronger effect = lower value 0.999 | S. cerevisiae deletion strains, locus YPR119W, strain clb2, stronger effect = lower value 0.988 | S. cerevisiae deletion strains, locus YPR141C, strain kar3, stronger effect = lower value 0.984 | S. cerevisiae deletion strains, locus YPR163C, strain tif3, stronger effect = lower value 0.988 | S. cerevisiae deletion strains, locus YPR167C, strain met16, stronger effect = lower value 1 | S. cerevisiae deletion strains, strain wtn01, stronger effect = lower value 0.995 | S. cerevisiae strains, strain wild type, stronger effect = lower value 0.995
